The supplement of paper PMC7156485
± gives the standard deviation of the averaged measurements.

What was measured:
Details in all cases: concentration: 10 µM; 24 h
HCC1569 [1] = experiment: cell number relative to DMSO (% of DMSO); higher = more cells (less growth inhibition / toxicity)
Procedure, shortened: (§1)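 After 24 h at 37 °C with compounds at 10 µM, in triplicate, HCC1569 and TDF cells were fixed with 3.7% formaldehyde. Immunostaining used a rabbit anti-H1.0 antibody and an AlexaFluor 647 secondary, with DAPI, and six fields per well were imaged at ×10. H1.0 nuclear intensity or cell number is presented as percent of the plate control, from the median of replicates, with HCC1569 values smoothed for positional effects.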

TDF [2] = experiment: as above
Procedure, shortened: as §1

TDF [3] = experiment: H1.0 immunofluorescence intensity relative to DMSO (% of DMSO); higher = stronger H1.0 induction, active = 120 or more
Procedure, shortened: as §1

HCC1569 [4] = experiment: H1.0 immunofluorescence intensity relative to DMSO (% of DMSO); higher = stronger H1.0 induction, active = 140 or more
Procedure, shortened: as §1
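Throughout, for H1.0 immunofluorescence intensity relative to DMSO: TDF is a line of transformed human dermal fibroblasts of mesenchymal origin.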
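Throughout, for cell number relative to DMSO: TDF denotes transformed human dermal fibroblasts of mesenchymal origin.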

SMILES	cell number (HCC1569 [1])	cell number (TDF [2])	H1.0 immunofluorescence intensity (TDF [3])	H1.0 immunofluorescence intensity (HCC1569 [4])
CN(C)CCCN1c2ccccc2CCc2ccc(Cl)cc21.Cl [Clomipramine hydrochloride]	89.6	102	107 (inactive)	122 (inactive)
Cc1ccc(C)c(-c2cc(C(F)(F)F)nn2-c2ccc(S(N)(=O)=O)cc2)c1	101	96.8	97.5 (inactive)	101 (inactive)
Cc1ccc(NC(=O)c2ccc(CN3CCN(C)CC3)cc2)cc1Nc1nc(-c2cccnc2)cs1 [Masatinib(AB1010)]	82.7	79.9	109 (inactive)	141 (active)
O=C1NC(=O)c2c1c(-c1ccccc1)cc1[nH]c3ccc(O)cc3c21	59.9	51.1	101 (inactive)	91.4 (inactive)
CSC(=N)N.CSC(=N)N.O=S(=O)(O)O [S-Methylisothiourea hemisulfate]	103	98.6	93.5 (inactive)	96.7 (inactive)
CCCCCCCCC=CCCCCCCCCCCCC(=O)O [13(Z)-Docosenoic acid]	104	108	95.2 (inactive)	102 (inactive)
CC(C)NNC(=O)c1ccncc1 [Iproniazid]	104	103	100 (inactive)	112 (inactive)
Cc1nc2ccc(Oc3ccc(F)cc3)cc2c(=O)n1C[C@H]1CCCN(C(C)C)C1.Cl	94.1	105	117 (inactive)	102 (inactive)
O=c1ccn(C2OC(COP(=O)([O-])OP(=O)([O-])O)C(O)C2O)c(=O)[nH]1.[Na+].[Na+] (stereo unspecified) [Uridine 5'-diphosphate sodium]	105	106	95.6 (inactive)	98.7 (inactive)
CCCCCCCCCCCCCCCCC(=O)O [Heptadecanoic acid]	99.9	94.9	103 (inactive)	103 (inactive)
CCN(CC)CCCCN1c2ccccc2Oc2ccc(Cl)cc21.Cl [Akt Inhibitor X]	83	87.1	108 (inactive)	150 (active)
CC1(C)OC2CC3C4CC(F)C5=CC(=O)C=CC5(C)C4(F)C(O)CC3(C)C2(C(=O)CO)O1 (stereo unspecified) [Fluocinolone acetonide]	101	96.3	88.2 (inactive)	124 (inactive)
COC(=O)c1c(-c2cc(OC)c(OC)c(OC)c2)c2ccnc(OCc3ncccn3)c2c(=O)n1Cc1ccnc(C)c1.Cl	100	110	94.3 (inactive)	95.2 (inactive)
O=C(O)CCCCC=CCC(O)C=CC=CC=CC(O)CCCC(=O)O (stereo unspecified) [20-Carboxy-leukotriene B4]	102	103	91.1 (inactive)	102 (inactive)
O=c1c(-c2ccc(O)cc2)coc2cc(O)ccc12 [Daidzein]	101 ± 2.1	107 ± 14	92.4 (inactive)	94.6 (inactive)
NC(=O)c1ccc2[nH]ccc2c1	108	97.1	101 (inactive)	94.2 (inactive)
CCC=CCC=CCC=CCCCCCCCCCC(=O)O [Eicosatrienoic acid]	101 ± 2.8	96.7 ± 14	100 (inactive)	99.5 (inactive)
C[N+](C)(C)CCO.[Cl-] [2-hydroxy-N,N,N-trimethylethanaminium chloride]	101	107	94.9 (inactive)	99.5 (inactive)
COc1ccc2cc3[n+](cc2c1OC)CCc1cc2c(cc1-3)OCO2.Cl	99.4	77.9	97.4 (inactive)	101 (inactive)
Cc1cccc(C#Cc2ccccc2)n1.Cl [6-Methyl-2-(phenylethynyl)pyridine hydrochloride]	99.9	105	91.5 (inactive)	96.7 (inactive)
[Cl-].[Li+] [Lithium Chloride]	101	109	92.2 (inactive)	88 (inactive)
O=C(O)Cc1ccc(O)c(O)c1 [3,4-Dihydroxyphenylacetic acid]	104	102	95.9 (inactive)	96.6 (inactive)
Cl.NCCS [Cysteamine hydrochloride]	101	99.7	91.2 (inactive)	101 (inactive)
CN1C2CCC1CC(OC(c1ccccc1)c1ccccc1)C2.CS(=O)(=O)O (stereo unspecified) [Benztropine mesylate]	97.2	114	97.6 (inactive)	97.7 (inactive)
